The record followed here is PubChem BioAssay.

This assay has as its system Plasmodium falciparum Sir2 (PF13_0152, Sir2A). The assay can be described thus: pfSir2 binders on small-molecule microarrays, primary screen, biochemical, small-molecule microarray, 635 nm fluorescence (AID 1098).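 Also: score merges spot fluorescence intensity with its signal-to-noise ratio.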 The note with it: small-molecule microarray binding, fluorescence 635 nm; higher = more signal.
Compound `CO[C@H]1COC(=O)CC=C[C@H](C)[C@@H](OC)COC(=O)[C@@H](C)NC(=O)CC=C[C@@H]1C` registered a composite z-score of 1.23. On to `CCOC(=O)[C@H](Cc1ccccc1)NC(=O)OC1CC(CCC2CC(CC)=NO2)OC2(CCCC(COC(=O)NCCC(C)C)O2)C1` (stereo partly specified), for which the composite z-score amounted to 0.328. Next, `CC(C)CON=C1C[C@@H](O)[C@@H](O)[C@@H]2[C@@H]3C(=O)N(c4ccc(F)cc4F)C(=O)[C@@H]3CC[C@H]12`: 0.256.

For the compound `CC(C)(C)N1C(=O)[C@H]2[C@H]3[C@H](O)[C@H](O)CC(=NO[C@@H]4O[C@H](CO)[C@@H](O)[C@H](O)[C@H]4O)[C@H]3CC[C@H]2C1=O`, the composite z-score turned out to be 0.0937.

Take `COC(=O)C=CCCc1coc(C=CCNC(=O)OC)n1`: the composite z-score came out at 0.844. Next, `Cc1ccc(S(=O)(=O)OC[C@H]2CN3[C@H](c4ccc(Br)cc4)[C@@H](C)CC[C@H]3C(=O)O2)cc1`: 0.579. Regarding `CO[C@@H]1COC(=O)[C@@H](C)NC(=O)CC=C[C@@H](C)[C@H](NS(=O)(=O)c2ccc(C)cc2)COC(=O)[C@H](C)NC(=O)CC=C[C@H]1C`, the composite z-score amounted to 1.49.

The compound `COC(=O)[C@H](C)NC(=O)CCC1CC(OC(=O)NCc2ccc3c(c2)OCO3)CC2(CCCC(COC(=O)NCC3CCCCC3)O2)O1` (stereo partly specified) displayed a composite z-score of 0.74.

Take `C#CCCCON=C1C[C@@H](O)[C@@H](O)[C@@H]2[C@@H]3C(=O)N(C(C)(C)C)C(=O)[C@@H]3CC[C@H]12`: the composite z-score came out at 0.115.

On to `CCOC(=O)NN=C1C[C@@H](O)[C@@H](O)[C@@H]2[C@@H]3C(=O)N(C(C)(C)C)C(=O)[C@@H]3CC[C@H]12`, for which the composite z-score was found to be 0.217.

`C[C@H]1COC(=O)[C@@H]2CCCN2C(=O)[C@@H](C)COC(=O)[C@H](Cc2ccccc2)NC1=O`: the composite z-score was 0.878. `CCOC(=O)NN=C1C[C@@H](O)[C@@H](O)[C@@H]2[C@@H]3C(=O)N(c4cccc(Oc5ccccc5)c4)C(=O)[C@@H]3CC[C@H]12` returned a composite z-score of 0.424. In turn, `CCOC(=O)C1=NO[C@@]2(C=C(Br)C3(OCCCO3)[C@H]3O[C@H]32)C1` gave a composite z-score of 0.984. For the compound `CO[C@@H]1COC(=O)[C@H](CCSC)NC(=O)CC=C[C@@H](C)COC(=O)CCC[C@H]1C`, the composite z-score came to 0.919. The result for `CCOC(=O)[C@H](Cc1ccccc1)NC(=O)CCC1CC(OC(=O)NCc2cccc3ccccc23)CC2(CCCC(COC(=O)NCCC(C)C)O2)O1` (stereo partly specified) reads 0.12. `CC[C@@H](c1ccccc1)n1c(=O)n2n(c1=O)[C@H]1[C@H](O)[C@@H]3O[C@@H]3C(=O)[C@H]1CC2` yielded a composite z-score of 1.23. The result for `CCc1cc2c(nc1CC)CCN(CCC(C)=NO[C@H](C)c1cn([C@H](CO)Cc3ccccc3)nn1)C2` reads 0.536; that for `CCOC(=O)[C@H](CC(C)C)NC(=O)CCC1CC(OC(=O)NCc2ccc3c(c2)OCO3)CC2(CCCC(COC(=O)NCC(c3ccccc3)c3ccccc3)O2)O1` (stereo partly specified), 0.517. Next, `CCOC(=O)CCN1C(=O)[C@H]2[C@H]3[C@H](O)[C@H](O)CC(=NOCC(C)C)[C@H]3CC[C@H]2C1=O`: -0.108; `O=C1[C@H]2[C@H]3[C@H](O)[C@H](O)CC(=NOCc4ccccc4)[C@@H]3CC[C@H]2C(=O)N1C[C@@H]1CCCO1`: 0.0048; `CCOC(=O)[C@H](CC(C)C)NC(=O)CCC1CC(OC(=O)NCc2cccc3ccccc23)CC2(CCCC(COC(=O)NCC3CCCCC3)O2)O1` (stereo partly specified): 0.442. With `CC(C)=CCCC(C)=CCON=C1C[C@@H](O)[C@@H](O)[C@@H]2[C@@H]3C(=O)N(c4cccc(Oc5ccccc5)c4)C(=O)[C@@H]3CC[C@@H]12`, the composite z-score worked out at 0.517. Compound `O=C1[C@H]2[C@H]3[C@H](O)[C@H](O)CC(=NOC[C@@H](O)COCc4ccco4)[C@H]3CC[C@H]2C(=O)N1c1ccc(F)cc1F` displayed a composite z-score of -0.295. The compound `COc1ccc(O[C@@H]2[C@H](O)CO[C@H]2C=Cc2ccccc2)cc1` came in with a composite z-score of 0.1. For `COC(=O)[C@@H]1CC[C@H](C)[C@@H](c2ccc(C)cc2)N1C(=O)c1ccc(C=NO[C@@H]2O[C@H](COC(C)=O)[C@@H](OC(C)=O)[C@H](OC(C)=O)[C@H]2OC(C)=O)cc1`, the composite z-score amounted to 0.32.

As to `CO[C@H]1COC(=O)[C@H](C)NC(=O)[C@@H](C)COC(=O)[C@H]2CCCN2C(=O)CC=C[C@H]1C`, the composite z-score is -0.139. Next, `CC(C)=CCCC(C)=CCON=C1C[C@@H](O)[C@@H](O)[C@@H]2[C@@H]3C(=O)N(c4ccc(F)cc4F)C(=O)[C@@H]3CC[C@H]12`: 0.176; `COc1cc(O)c(C(=O)C=Cc2ccc3c(c2)OCO3)c(OC)c1`: 0.188; `COc1ccc(O[C@H]2C=C[C@@H](c3ccccc3)O[C@@H]2CON=C2[C@H]3CCn4c(=O)n(-c5ccccc5)c(=O)n4[C@H]3[C@H](O)[C@@H]3O[C@H]23)cc1`: 0.393. For the compound `COc1ccc(COC(=O)NN=C2C[C@@H](O)[C@@H](O)[C@@H]3[C@@H]4C(=O)N(Cc5ccccc5)C(=O)[C@@H]4CC[C@H]23)cc1`, the composite z-score is -0.515. Compound `CO[C@H]1COC(=O)[C@@H](C)COC(=O)[C@@H](OCc2ccccc2)C=C[C@@H]1C` registered a composite z-score of 0.212. Compound `COc1ccc(O[C@H]2C=C[C@@H](c3ccccc3)O[C@@H]2CON=C(C)CCN2CCc3nc(-c4ccccc4)c(-c4ccccc4)cc3C2)cc1` gave a composite z-score of 0.51. The result for `CCN1C(=O)[C@H]2[C@H]3[C@H](O)[C@H](O)CC(=O)[C@H]3CC[C@H]2C1=O` reads 0.519.

In turn, `CCCNC(=O)OC[C@H]1O[C@H](CCON=C(C)C)C=C[C@@H]1Oc1ccc(OC)cc1` displayed a composite z-score of 0.415. The result for `CCOC(=O)NN=C1C[C@@H](O)[C@@H](O)[C@@H]2[C@@H]3C(=O)N(c4ccc(F)cc4F)C(=O)[C@@H]3CC[C@@H]12` reads 0.468; that for `C[n+]1ccc(-c2ccc(CO)cc2)cc1`, -1.19.
